PubChem BioAssay (NCATS)
Inconclusive results are not listed. Where a call stands in place of a potency, no number is given. Active and inactive are the calls of the source. The call rests on the fitted dose curve; in most records, active means well fitted inhibition curve with a large enough effect; inconclusive means small, poorly fitted or top-dose-only effect; inactive means flat fitted curve, though single readings scatter.

Molecular target: Calcium and integrin-binding protein 1 (Homo sapiens) (UniProt Q99828)
Sequence (Q99828 whole entry, looked up): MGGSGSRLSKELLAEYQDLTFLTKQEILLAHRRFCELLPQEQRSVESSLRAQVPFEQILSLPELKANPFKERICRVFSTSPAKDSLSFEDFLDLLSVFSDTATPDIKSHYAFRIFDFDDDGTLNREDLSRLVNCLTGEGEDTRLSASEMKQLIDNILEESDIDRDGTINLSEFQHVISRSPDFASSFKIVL
Test: Primary qHTS for Identification of Calcium Integrin Binding Protein 1 (CIB1) Competitor (AID 1508620);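 further: GST tagged CIB1 binding a fluorescein labelled alphaIIb integrin peptide tracer; top concentration of the series differs between compounds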
Conditions: CIB1-GST / FITC-alphaIIb peptide fluorescence polarization; series mostly up to 114 µM
Method in brief: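 Fluorescence polarization competition: CIB1-GST (1 uM final) preincubated with compound 15 min at room temperature, then FITC-labeled alphaIIb peptide (100 nM final) added for another 15 min. Polarization read at Ex 480/Em 540.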

SMILES | Potency
CCCCN(C)C(=O)Cn1nc(-c2cncnc2)ccc1=O | inactive
O=C(Nc1sc2c(c1-c1nc3ccccc3s1)CCNC2)C(F)F | inactive
COc1ccnc(NC(=S)N2CCN(c3ccc(Cl)cc3Cl)CC2)c1 | inactive
O=C(O)C1C2C(=O)N(c3ccccc3)C[C@@]23C=C[C@@H]1O3 (stereo partly drawn) | inactive
O=C(OCC#CCSc1nnc(-c2cccc3ccccc23)o1)c1ccc2ccccc2c1 | inactive
O=C(NC1CCCc2c1cnn2-c1ccc(F)cc1F)C1CC1 (stereo not drawn) | inactive
COc1cc(OC)cc(-c2nnc3n2N=C(c2c(OC)cccc2OC)CS3)c1 | inactive
O=C(CNC(=O)c1ccc(C(F)(F)F)cc1)OC(C(=O)Nc1cc(C(F)(F)F)ccc1Cl)c1ccccc1 (stereo not drawn) | inactive
Nc1ccc(Nc2cc(O)c3ncccc3c2)cc1 | inactive
COc1cccc(OC)c1C1=Nn2c(nnc2-c2ccccc2C)SC1 | inactive
Cc1ccc2nc3sc(C(=O)Nc4ccc(F)cc4)cc3cc2c1 | inactive
Cc1cc(C)c(S(=O)(=O)Nc2cccc3cccnc23)c(C)c1 | inactive
FC(F)(F)c1cccc(N2CCN(C(=S)Nc3ccncc3)CC2)c1 | inactive
Cc1ccnc(NC(=S)N2CCN(c3ccccc3C(F)(F)F)CC2)c1 | inactive
O=C(O)c1cccc(-n2cccc2)c1 | inactive
CCOc1cccc(-c2cc(-c3n[nH]c(=S)n3CC)c3ccccc3n2)c1 | inactive
COc1ccc(C2Nc3ccccc3C(=O)N2Cc2cccc3ccccc23)cc1COc1ccc(NC(C)=O)cc1 (stereo not drawn) | inactive
Cc1ccc(CNc2ncnc3ccc(-c4ccc(C(=O)N(C)C)o4)cc23)o1 | inactive
